Reference: PubChem BioAssay AID602329 (Broad Institute, 2012)
About 510 (0.14%) of roughly 360,000 compounds were called active.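 Rule for the calls: active = mean normalized replicate activity at least 40 and at least half of replicates scoring 40 or more; inconclusive = only one of the two criteria met; inactive = mean below 40 and under half of replicates reaching 40.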 For the sample, actives were picked, then their nearest neighbours and some compounds at random.

The compounds below were run against DNA repair and recombination protein RAD54-like (Homo sapiens) (UniProt Q92698) (assay: inhibitors of human RAD54 branch migration, primary screen, biochemical, fluorescence, single point (AID 602329;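 note: 0% = median of neutral control wells and 100% = median of positive control wells; inhibitors cause a drop in the FAM fluorescence signal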)). Conditions: RAD54 Holliday junction branch migration, FAM/BHQ fluorescence; at 10.4 µM; hits give high values.
DNA repair and recombination protein RAD54-like (Homo sapiens), sequence (Q92698 whole entry, looked up): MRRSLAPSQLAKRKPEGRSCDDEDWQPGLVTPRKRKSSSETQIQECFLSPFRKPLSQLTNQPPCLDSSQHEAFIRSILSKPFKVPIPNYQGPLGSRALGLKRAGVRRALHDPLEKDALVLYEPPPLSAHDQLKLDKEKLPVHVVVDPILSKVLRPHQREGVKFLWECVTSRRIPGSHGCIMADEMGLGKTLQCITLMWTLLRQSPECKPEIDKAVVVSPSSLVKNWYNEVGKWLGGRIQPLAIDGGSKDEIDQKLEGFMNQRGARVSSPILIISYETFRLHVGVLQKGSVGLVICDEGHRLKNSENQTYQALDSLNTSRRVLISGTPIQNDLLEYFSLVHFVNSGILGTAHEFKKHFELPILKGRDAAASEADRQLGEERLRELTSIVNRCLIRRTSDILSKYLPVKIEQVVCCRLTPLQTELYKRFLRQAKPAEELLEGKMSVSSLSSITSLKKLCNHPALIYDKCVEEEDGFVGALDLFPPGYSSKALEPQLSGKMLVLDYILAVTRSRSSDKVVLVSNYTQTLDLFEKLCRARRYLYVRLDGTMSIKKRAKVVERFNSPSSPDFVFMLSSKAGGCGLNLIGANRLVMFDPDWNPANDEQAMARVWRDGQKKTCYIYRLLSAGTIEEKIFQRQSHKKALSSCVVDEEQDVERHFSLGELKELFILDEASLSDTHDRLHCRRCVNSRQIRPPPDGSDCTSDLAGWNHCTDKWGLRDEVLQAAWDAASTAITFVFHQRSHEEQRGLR

Compound | inhibition
CN1CCN(c2cc(N3CCNCC3)ccc2[N+](=O)[O-])CC1 | 68% (active)
C[C@H](CO)N1C[C@H](C)[C@H](CN(C)C(=O)Oc2ccc3ccccc3c2)OCc2cnnn2CCCC1=O | -17.1% (inactive)
O=C(O)[C@H]1[C@H](CO)[C@H]2Cn3c(ccc(-c4ccccc4)c3=O)[C@@H]1N2S(=O)(=O)c1ccccc1F | 6.58% (inactive)
O=C(O)[C@@H]1[C@@H](CO)[C@@H]2Cn3c(ccc(-c4ccccc4F)c3=O)[C@H]1N2C(=O)c1cccnc1 | -3.76% (inactive)
COc1cccc(-c2nc3ccc(N4CCN(C)CC4)cc3[nH]2)c1 | 19.3% (inactive)
COC(=O)[C@@H]1[C@@H](CO)[C@@H]2Cn3c(ccc(C4=CCCCC4)c3=O)[C@H]1N2CC1CC1 | -6.66% (inactive)
COC(=O)[C@H]1[C@H](CO)[C@H]2Cn3c(ccc(C4=CCCC4)c3=O)[C@@H]1N2C(=O)CC1CC1 | 1.44% (inactive)
COC(=O)[C@H]1[C@H](CO)[C@H]2Cn3c(ccc(-c4cccc(F)c4)c3=O)[C@@H]1N2Cc1ccccc1 | 9.7% (inactive)
CCOc1cccc(=NC2CCCCC2)c2c(C)[nH]c(C)c12 | 76.8% (active)
COc1cccc(-c2ccc3n(c2=O)C[C@@H]2[C@@H](CO)[C@H](C(=O)O)[C@H]3N2C(=O)c2cnccn2)c1 | -0.151% (inactive)
